Holding throughout (experiment): DAPPL (digital affinity profiling via proximity ligation, sequencing); 10 mM Tris-HCl pH 7.5, 50 mM NaCl, 1 mM DTT, 4% glycerol, room temperature, 30 min; GST-TFs on glutathione beads, 16-mer random dsDNA library, 0.1% formaldehyde crosslink after washing; high values mean tight binding
The target in one test is T1, FLI1 (Homo sapiens, UniProt Q01543 1-452).
T1 sequence: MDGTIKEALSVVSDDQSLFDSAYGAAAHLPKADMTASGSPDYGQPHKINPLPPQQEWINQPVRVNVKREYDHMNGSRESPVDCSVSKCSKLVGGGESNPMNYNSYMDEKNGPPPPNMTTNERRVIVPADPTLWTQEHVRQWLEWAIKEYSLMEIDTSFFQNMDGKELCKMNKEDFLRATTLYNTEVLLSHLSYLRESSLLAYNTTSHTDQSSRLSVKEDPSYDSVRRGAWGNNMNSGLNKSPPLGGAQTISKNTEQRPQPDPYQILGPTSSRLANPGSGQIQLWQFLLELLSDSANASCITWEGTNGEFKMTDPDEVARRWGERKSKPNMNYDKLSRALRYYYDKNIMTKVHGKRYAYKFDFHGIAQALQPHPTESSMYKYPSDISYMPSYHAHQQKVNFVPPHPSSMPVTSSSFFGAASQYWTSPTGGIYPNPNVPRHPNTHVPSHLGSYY
Conditions: protein: recombinant; tags: N-terminal GST; dsDNA, one strand shown. In short, it runs like this:
(§1)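 The binding signal reported is, for every hexamer, its read frequency for a factor over its read frequency for the tag-only sample. Reads came from pools of yeast-expressed, GST-fused human transcription factors on glutathione beads, barcoded with DNA and mixed with that sample, which were incubated with 200 nmole of a random double-stranded 16-mer DNA library in Tris/NaCl/DTT/glycerol buffer at room temperature for 30 min. After washing, the pools were crosslinked with 0.1% formaldehyde, proximity-ligated with BsaI/T4 ligase for 1 h at 37 °C, PCR-amplified and sequenced on an Illumina NextSeq500.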

Another test has as its target T2, ELK1 (Homo sapiens, UniProt P19419 1-428).
T2 sequence: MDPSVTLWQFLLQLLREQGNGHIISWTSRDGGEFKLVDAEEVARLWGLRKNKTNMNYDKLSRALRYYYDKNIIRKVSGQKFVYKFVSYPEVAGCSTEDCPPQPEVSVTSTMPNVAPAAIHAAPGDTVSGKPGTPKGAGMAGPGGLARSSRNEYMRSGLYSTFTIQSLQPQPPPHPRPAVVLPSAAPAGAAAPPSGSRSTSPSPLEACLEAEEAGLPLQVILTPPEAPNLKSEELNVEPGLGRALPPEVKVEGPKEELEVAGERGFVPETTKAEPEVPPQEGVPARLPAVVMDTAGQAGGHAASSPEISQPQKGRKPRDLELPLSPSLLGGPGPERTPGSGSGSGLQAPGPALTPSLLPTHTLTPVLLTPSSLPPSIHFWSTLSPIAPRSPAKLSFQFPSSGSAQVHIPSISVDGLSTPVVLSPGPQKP
Conditions: protein: recombinant; tags: N-terminal GST; dsDNA, one strand shown. In short, it runs like this: as §1

The next test has as its target T3, GABPA (Homo sapiens, UniProt Q06546 1-454).
T3 sequence: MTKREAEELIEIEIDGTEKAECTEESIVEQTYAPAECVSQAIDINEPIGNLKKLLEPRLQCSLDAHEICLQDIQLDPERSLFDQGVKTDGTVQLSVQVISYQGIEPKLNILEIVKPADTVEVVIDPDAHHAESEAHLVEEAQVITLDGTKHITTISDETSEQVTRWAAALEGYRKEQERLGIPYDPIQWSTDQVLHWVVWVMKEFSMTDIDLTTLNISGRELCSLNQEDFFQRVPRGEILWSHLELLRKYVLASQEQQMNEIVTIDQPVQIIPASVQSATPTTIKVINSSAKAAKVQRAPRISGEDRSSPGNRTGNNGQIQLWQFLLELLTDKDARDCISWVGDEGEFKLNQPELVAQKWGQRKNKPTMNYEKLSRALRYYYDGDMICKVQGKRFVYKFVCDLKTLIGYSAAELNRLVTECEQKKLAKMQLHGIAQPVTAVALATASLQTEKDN
Particulars: protein: recombinant; tags: N-terminal GST; dsDNA, one strand shown. In short, it runs like this: as §1

The next test has as its target T4, ERG (Homo sapiens, UniProt P11308 1-479).
T4 sequence: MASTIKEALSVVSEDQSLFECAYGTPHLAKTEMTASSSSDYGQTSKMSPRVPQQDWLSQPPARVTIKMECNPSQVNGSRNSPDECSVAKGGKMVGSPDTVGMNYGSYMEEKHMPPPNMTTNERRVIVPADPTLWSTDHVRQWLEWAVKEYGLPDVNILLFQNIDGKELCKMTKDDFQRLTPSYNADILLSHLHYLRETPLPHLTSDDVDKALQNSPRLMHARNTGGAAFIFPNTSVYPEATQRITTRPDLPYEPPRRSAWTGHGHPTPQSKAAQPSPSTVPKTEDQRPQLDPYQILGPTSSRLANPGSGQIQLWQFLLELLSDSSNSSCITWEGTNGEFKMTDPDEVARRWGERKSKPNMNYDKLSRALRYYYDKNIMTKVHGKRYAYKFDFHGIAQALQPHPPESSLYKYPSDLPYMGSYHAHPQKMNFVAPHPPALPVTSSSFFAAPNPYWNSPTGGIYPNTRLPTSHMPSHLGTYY
Conditions: protein: recombinant; tags: N-terminal GST; dsDNA, one strand shown. In short, it runs like this:
as §1

A further test addresses ELF1 (Homo sapiens, UniProt P32519 1-619). Particulars: protein: recombinant; tags: N-terminal GST; dsDNA, one strand shown. In a few lines: as §1
The next test concerns the target T5, EHF (Homo sapiens, UniProt Q9NZC4 1-300).
T5 sequence: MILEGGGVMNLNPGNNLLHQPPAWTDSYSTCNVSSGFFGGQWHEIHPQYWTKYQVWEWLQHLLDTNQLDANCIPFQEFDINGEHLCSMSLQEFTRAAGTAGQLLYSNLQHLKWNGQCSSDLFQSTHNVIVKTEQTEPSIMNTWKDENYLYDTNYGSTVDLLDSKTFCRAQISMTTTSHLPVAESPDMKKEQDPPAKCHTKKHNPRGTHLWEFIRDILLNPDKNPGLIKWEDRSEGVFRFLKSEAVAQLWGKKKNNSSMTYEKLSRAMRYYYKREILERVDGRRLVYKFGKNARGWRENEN
Conditions: protein: recombinant; tags: N-terminal GST; dsDNA, one strand shown. In a few lines: as §1

The target of the next test is SPI1 (Homo sapiens, UniProt P17947 1-270). Conditions: protein: recombinant; tags: N-terminal GST; dsDNA, one strand shown. In a few lines:
as §1

Another test concerns the target SPIB (Homo sapiens, UniProt Q01892 1-262). Particulars: protein: recombinant; tags: N-terminal GST; dsDNA, one strand shown. In short, it runs like this: as §1
In another test the target is T6, FEV (Homo sapiens, UniProt Q99581 1-238).
T6 sequence: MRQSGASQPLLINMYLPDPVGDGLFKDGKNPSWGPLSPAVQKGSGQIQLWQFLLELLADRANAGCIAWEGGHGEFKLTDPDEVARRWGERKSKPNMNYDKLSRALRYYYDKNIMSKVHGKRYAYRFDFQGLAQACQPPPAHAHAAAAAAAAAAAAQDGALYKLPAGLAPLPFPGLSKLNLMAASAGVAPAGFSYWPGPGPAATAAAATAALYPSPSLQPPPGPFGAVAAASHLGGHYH
Conditions: protein: recombinant; tags: N-terminal GST; dsDNA, one strand shown. In short, it runs like this: as §1

Another test addresses ETV5 (Homo sapiens, UniProt P41161 1-510). Particulars: protein: recombinant; tags: N-terminal GST; dsDNA, one strand shown. In short, it runs like this: as §1
A further test addresses HSF1 (Homo sapiens, UniProt Q00613 1-529). Particulars: protein: recombinant; tags: N-terminal GST; chain copies: 3; dsDNA, one strand shown. In a few lines: as §1
The target of the next test is T7, SPIC (Homo sapiens, UniProt Q8N5J4 1-248).
T7 sequence: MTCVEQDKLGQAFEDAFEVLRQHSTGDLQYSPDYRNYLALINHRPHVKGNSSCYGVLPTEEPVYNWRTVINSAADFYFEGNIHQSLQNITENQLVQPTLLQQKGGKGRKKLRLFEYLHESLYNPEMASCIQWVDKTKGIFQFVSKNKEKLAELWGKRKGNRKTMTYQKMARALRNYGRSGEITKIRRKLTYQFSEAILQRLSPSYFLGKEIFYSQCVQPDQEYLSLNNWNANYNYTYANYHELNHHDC
Particulars: protein: recombinant; tags: N-terminal GST; dsDNA, one strand shown. In short, it runs like this:
as §1

The target of a further test is ELF4 (Homo sapiens, UniProt Q99607 1-663). Particulars: protein: recombinant; tags: N-terminal GST; dsDNA, one strand shown. In short, it runs like this: as §1
The target in another test is T8, ELK4 (Homo sapiens, UniProt P28324-2 1-405).
T8 sequence: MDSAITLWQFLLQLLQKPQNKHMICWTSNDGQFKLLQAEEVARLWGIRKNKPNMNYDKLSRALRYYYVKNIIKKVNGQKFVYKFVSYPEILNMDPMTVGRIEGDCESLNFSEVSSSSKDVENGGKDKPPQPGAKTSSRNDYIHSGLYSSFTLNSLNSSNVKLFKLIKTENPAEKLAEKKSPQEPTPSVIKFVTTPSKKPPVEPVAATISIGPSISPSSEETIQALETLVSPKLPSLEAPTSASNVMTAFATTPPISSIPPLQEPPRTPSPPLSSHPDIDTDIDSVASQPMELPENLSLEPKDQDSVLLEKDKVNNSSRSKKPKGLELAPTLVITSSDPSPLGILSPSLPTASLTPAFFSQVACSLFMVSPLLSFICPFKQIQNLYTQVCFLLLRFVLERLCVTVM
Particulars: protein: recombinant; tags: N-terminal GST; dsDNA, one strand shown. In short, it runs like this: as §1

The target of a further test is T9, ETV2 (Homo sapiens, UniProt O00321 1-342).
T9 sequence: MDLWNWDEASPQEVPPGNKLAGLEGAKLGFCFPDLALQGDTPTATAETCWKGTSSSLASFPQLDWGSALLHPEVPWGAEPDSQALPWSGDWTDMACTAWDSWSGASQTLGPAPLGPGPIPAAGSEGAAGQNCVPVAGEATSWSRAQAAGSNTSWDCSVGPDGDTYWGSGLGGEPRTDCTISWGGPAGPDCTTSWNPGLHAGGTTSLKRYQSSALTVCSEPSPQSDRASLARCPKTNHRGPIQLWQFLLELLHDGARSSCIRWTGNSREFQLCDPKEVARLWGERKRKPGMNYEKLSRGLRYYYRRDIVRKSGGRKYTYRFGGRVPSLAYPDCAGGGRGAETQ
Particulars: protein: recombinant; tags: N-terminal GST; dsDNA, one strand shown. In a few lines: as §1

Another test addresses T10, ELF3 (Homo sapiens, UniProt P78545 1-371).
T10 sequence: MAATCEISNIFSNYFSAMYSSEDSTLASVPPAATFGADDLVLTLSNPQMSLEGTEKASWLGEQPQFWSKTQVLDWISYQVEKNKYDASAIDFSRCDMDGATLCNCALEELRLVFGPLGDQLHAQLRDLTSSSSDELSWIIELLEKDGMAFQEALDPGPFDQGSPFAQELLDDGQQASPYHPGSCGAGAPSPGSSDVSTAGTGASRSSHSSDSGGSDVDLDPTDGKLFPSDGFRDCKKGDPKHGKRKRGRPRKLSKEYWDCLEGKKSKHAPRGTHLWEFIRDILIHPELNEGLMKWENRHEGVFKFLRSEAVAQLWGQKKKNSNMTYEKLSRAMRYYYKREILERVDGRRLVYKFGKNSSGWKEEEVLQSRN
Conditions: protein: recombinant; tags: N-terminal GST; dsDNA, one strand shown. In short, it runs like this: as §1

The target in a further test is CRX (Homo sapiens, UniProt O43186 1-299). Particulars: protein: recombinant; tags: N-terminal GST; dsDNA, one strand shown. In a few lines: as §1
The next test concerns the target ETV1 (Homo sapiens, UniProt P50549 1-477). Particulars: protein: recombinant; tags: N-terminal GST; dsDNA, one strand shown. In a few lines:
as §1

Sequence of ETV5 (P41161 whole entry): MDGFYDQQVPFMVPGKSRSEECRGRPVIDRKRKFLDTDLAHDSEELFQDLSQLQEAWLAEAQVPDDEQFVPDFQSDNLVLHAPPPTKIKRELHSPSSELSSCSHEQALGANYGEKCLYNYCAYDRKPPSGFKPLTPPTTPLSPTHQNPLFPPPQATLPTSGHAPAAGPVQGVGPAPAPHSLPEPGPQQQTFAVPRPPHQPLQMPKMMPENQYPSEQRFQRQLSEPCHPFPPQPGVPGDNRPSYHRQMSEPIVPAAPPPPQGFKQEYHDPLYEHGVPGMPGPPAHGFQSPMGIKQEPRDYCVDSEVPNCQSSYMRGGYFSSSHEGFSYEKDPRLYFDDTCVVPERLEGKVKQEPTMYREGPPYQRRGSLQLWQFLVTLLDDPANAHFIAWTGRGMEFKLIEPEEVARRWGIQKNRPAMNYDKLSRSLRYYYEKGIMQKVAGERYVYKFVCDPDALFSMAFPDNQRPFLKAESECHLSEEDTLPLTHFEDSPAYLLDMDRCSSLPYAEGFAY
Sequence of HSF1 (Q00613 whole entry): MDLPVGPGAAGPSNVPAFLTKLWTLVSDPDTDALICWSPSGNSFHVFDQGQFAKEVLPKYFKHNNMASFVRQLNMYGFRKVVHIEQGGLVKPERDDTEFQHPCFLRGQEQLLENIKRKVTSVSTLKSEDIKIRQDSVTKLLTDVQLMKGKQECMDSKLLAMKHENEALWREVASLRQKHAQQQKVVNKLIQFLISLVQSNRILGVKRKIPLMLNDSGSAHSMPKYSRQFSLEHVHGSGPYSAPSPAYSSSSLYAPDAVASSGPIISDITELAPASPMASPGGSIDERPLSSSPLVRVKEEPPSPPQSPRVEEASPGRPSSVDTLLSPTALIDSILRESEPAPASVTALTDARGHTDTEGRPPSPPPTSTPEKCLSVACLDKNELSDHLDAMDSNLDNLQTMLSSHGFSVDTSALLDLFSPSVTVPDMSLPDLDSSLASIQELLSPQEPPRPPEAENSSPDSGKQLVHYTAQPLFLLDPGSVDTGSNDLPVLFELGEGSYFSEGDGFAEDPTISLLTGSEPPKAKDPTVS
Sequence of SPIB (Q01892 whole entry): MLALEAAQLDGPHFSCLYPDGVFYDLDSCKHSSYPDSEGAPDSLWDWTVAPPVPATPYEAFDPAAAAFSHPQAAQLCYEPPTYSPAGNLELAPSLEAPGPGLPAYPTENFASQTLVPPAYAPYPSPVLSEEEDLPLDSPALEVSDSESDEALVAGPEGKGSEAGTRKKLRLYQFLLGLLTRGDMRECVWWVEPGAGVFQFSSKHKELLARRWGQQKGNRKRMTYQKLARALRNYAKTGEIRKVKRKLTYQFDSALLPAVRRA
Sequence of CRX (O43186 whole entry): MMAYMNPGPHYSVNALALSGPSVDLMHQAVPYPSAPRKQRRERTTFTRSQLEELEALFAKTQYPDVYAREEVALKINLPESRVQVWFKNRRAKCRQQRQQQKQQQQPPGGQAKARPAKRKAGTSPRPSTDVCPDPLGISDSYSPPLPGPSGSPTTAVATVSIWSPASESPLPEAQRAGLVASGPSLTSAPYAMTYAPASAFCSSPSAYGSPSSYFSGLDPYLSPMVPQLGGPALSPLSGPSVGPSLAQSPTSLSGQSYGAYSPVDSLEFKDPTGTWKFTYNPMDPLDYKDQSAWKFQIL
Sequence of ELF4 (Q99607 whole entry): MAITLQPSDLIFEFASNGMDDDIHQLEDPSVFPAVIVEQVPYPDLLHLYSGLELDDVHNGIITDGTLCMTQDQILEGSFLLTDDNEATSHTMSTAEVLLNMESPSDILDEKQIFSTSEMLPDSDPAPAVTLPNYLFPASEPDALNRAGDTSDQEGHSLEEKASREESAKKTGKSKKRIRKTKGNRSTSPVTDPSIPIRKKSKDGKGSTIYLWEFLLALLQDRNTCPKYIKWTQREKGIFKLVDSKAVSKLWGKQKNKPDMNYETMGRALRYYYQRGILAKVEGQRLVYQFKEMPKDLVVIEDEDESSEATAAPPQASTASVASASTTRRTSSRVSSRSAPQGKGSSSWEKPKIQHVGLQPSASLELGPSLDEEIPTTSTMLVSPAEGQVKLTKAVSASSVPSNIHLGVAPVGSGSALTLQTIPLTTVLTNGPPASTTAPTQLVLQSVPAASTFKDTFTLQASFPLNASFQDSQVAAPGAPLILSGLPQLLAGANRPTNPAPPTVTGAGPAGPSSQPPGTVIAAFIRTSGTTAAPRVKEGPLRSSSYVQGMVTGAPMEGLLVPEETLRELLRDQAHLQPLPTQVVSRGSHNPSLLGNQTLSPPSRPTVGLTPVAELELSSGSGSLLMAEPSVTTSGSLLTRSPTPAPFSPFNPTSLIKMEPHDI
Sequence of ELF1 (P32519 whole entry): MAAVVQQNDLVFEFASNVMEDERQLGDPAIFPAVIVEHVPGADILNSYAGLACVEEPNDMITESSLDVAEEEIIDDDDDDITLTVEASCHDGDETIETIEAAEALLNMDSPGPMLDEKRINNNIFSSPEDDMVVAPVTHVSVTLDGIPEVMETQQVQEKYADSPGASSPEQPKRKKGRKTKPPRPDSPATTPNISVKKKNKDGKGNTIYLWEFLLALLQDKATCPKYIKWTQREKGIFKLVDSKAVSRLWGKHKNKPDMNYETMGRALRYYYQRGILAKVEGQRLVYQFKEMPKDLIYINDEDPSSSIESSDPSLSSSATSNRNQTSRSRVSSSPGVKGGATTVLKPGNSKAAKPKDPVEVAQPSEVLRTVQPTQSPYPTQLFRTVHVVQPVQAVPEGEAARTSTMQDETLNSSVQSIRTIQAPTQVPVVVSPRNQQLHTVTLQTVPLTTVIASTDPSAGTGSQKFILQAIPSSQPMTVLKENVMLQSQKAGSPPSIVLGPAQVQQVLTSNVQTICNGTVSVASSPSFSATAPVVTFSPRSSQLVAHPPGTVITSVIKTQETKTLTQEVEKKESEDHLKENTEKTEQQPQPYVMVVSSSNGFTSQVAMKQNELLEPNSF
Sequence of ETV1 (P50549 whole entry): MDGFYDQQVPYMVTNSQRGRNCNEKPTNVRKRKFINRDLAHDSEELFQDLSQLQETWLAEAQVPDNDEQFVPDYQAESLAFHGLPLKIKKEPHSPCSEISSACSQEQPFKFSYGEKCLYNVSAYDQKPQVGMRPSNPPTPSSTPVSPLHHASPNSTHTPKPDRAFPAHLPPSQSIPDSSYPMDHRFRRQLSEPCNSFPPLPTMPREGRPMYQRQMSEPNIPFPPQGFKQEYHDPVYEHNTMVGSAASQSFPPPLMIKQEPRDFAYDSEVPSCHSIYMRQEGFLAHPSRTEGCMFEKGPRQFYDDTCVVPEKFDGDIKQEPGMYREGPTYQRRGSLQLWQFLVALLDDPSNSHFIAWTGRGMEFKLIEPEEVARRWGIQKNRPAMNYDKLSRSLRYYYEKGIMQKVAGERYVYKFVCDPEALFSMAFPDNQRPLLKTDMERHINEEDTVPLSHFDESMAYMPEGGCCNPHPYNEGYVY

Take TCAATT: the binding signal in the test with FLI1 is 1.09 fold enrichment (6-mer frequency, TF over GST control); in the test with ELK1, 1.06 fold enrichment (6-mer frequency, TF over GST control); in the test with GABPA it was 1.19 fold enrichment (6-mer frequency, TF over GST control); with ERG, 1.16 fold enrichment (6-mer frequency, TF over GST control); with ELF1, 1.16 fold enrichment (6-mer frequency, TF over GST control); in the test with EHF, 1.12 fold enrichment (6-mer frequency, TF over GST control). Also, the binding signal with SPI1 is 1.18 fold enrichment (6-mer frequency, TF over GST control); with SPIB it was 1.29 fold enrichment (6-mer frequency, TF over GST control); with FEV it was 1.16 fold enrichment (6-mer frequency, TF over GST control); with ETV5 it was 1.21 fold enrichment (6-mer frequency, TF over GST control); with HSF1 it was 1.1 fold enrichment (6-mer frequency, TF over GST control); with SPIC, 1.14 fold enrichment (6-mer frequency, TF over GST control). Also, the binding signal in the test with ELF4 was 1.18 fold enrichment (6-mer frequency, TF over GST control); with ELK4 it was 1.08 fold enrichment (6-mer frequency, TF over GST control); with ETV2 it was 1.24 fold enrichment (6-mer frequency, TF over GST control); with ELF3, 1.12 fold enrichment (6-mer frequency, TF over GST control); with CRX, 1.17 fold enrichment (6-mer frequency, TF over GST control); with ETV1, 1.14 fold enrichment (6-mer frequency, TF over GST control).

The record behind these values is paper PMC7862700, “An all-to-all approach to the identification of sequence-specific readers for epigenetic DNA modifications on cytosine”.
